The values that follow come from PubChem BioAssay (NCI).

Compounds without any hit were thinned out: in the full panel of roughly 79,000, 15% have a hit. Calls of active or inactive are those of the source. No stated cut-off is given here; in the data, active means growth inhibition above about 70%; inactive means the rest.

The first assay in a line: NCI Yeast Anticancer Drug Screen. Data for the bub3 strain (AID 167). Particulars: S. cerevisiae bub3 mutant strain, at 50.0 µM, stronger effect = higher value. In outline: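 Part of a panel of yeast mutants defective in DNA damage repair or cell cycle regulation. Each strain is grown with compound, and inhibition is calculated relative to solvent-treated cultures.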
As for `COc1cc(C(=O)C/C(CCC(=O)Nc2ccccc2[N+](=O)[O-])=N\NC(=O)CC#N)ccc1O`, the growth inhibition is -11.6% (inactive).
On the same count and under the same terms, the value for `CC(=O)NC(Cc1cccc2ccccc12)C(=O)O` (configuration not stated) was 2.6% (inactive).
Same read-out and setting: under `C=CCc1cccc(CC=C)c1OCCN(CC)CC` stands 7.3% (inactive).
For the molecule `CC1NC(C)SC(C)S1` (configuration not stated), the growth inhibition is -0.7% (inactive).
On the same count and under the same terms, under `O=C(O)c1cccnc1Cl` stands 4.15% (inactive).
On the same count and under the same terms, the value for `O=C(c1ccccc1)N1C(=S)N=C(Nc2ccccc2)C1=Nc1ccccc1` was -20.9% (inactive).
Same read-out and setting: under `CCCn1c(C)nc2cc(C(F)(F)F)cc(N)c21` stands 17.9% (inactive).
As for `O=C1OC(=O)C2C3C=CC(CC3)C12` (configuration not stated), the growth inhibition was -31.1% (inactive).
On the same count and under the same terms, the value for `COc1cc(/C=C2\C=Cc3ccccc32)ccc1N(C)C` was 3.8% (inactive).
The same measure, in the same setting: the value for `CN1C(=O)C(=O)OC1=C(c1ccccc1)c1ccccc1` was -17.6% (inactive).
The same measure, in the same setting: under `CCCCNc1ccc(Cl)cc1` stands -15.5% (inactive).
For `CCCCc1c2cnccc2c(CCCC)c2c1[nH]c1ccccc12`, the growth inhibition is 89.2% (active).
Take `CCCCCCCCCCC(=O)OCC`: the growth inhibition is 1.2% (inactive).
Still for that read-out and setting: under `CCOC(=O)CN` stands -2% (inactive); under `COc1ccc(C2(C=O)NC(=O)NC2=O)cc1` (configuration not stated), -2.6% (inactive).
The same measure, in the same setting: the value for `CC1=NN(C(=O)c2ccc(Cl)cc2)C(=O)/C1=C/c1ccccc1O` was 12.3% (inactive).
On the same count and under the same terms, the value for `NC(=O)C1=CNCCC1` was 10.7% (inactive); that for `CCOc1nc2c(c(=O)n(C)c(=O)n2C)n1C` was 7.65% (inactive).
In the case of `COc1ccc(-c2nc(-c3cc4c(ccc5ccccc54)oc3=O)cs2)cc1`, the growth inhibition is 0.9% (inactive).
Take `COc1cccc(C2c3cc4c(cc3OC(Nc3ccccc3)C2C)OCO4)c1OC` (configuration not stated): the growth inhibition is -36.9% (inactive).
`CC1CCC(C)C(O)C1` (configuration not stated): the growth inhibition was -27.8% (inactive).
The same measure, in the same setting: under `CC1(c2ccc[n+](Cc3ccccc3)c2)OCCO1` stands -39.6% (inactive); under `COc1cccc(/C=C2/Sc3sc(C(C)=O)c(C)[n+]3C2=O)c1O`, -4.55% (inactive).
Still for that read-out and setting: under `CN1CCCC(C(=O)O)(c2ccccc2)CC1` (configuration not stated) stands -14.7% (inactive); under `C1CCC(C2CCCC[N-]2)[N-]C1.C1CCC(C2CCCC[N-]2)[N-]C1.[Cl][Ru][Cl]` (configuration not stated), -0.75% (inactive).
For `CN(C)C1=c2c(=O)n(C)c(=O)n(C)c2=NC2C=CC=CN12` (configuration not stated), the growth inhibition was 15% (inactive).
With `CCOC(=O)C(NC(=O)/C=C\C(=O)O)C(C)C` (configuration not stated), the growth inhibition is 15.4% (inactive).
Same read-out and setting: the value for `O=C(Nc1ccc(S(=O)(=O)NC2CCCCC2)cc1)OC(c1ccccc1)c1ccccc1` was -6.15% (inactive).
On the same count and under the same terms, the value for `COc1ccc2c(c1OC)C(=O)OC2(O)C1=NCCc2cc3c(cc21)OCO3` (configuration not stated) was 4.05% (inactive).
The same measure, in the same setting: under `C[N+]([O-])(Cc1ccccc1)c1ccccc1` (configuration not stated) stands -26.8% (inactive); under `CCOc1ccc(N=Cc2cc(Br)ccc2O)cc1`, 1.15% (inactive); under `NCCC1([N+](=O)[O-])CCNCC1`, -5.3% (inactive).
On to `COc1ccc(/C=N\S(=O)(=O)c2ccc(OC)cc2)cc1`, for which the growth inhibition is 2.2% (inactive).
Same read-out and setting: under `OC1CCSc2ccccc21` (configuration not stated) stands 23.6% (inactive); under `Cc1ccc(Cl)cc1NC(=O)Nc1ccc(Cl)c(Cl)c1`, 18.2% (inactive); under `CC(O)C(=O)NN` (configuration not stated), -4.65% (inactive).
Same read-out and setting: the value for `CC(C)C(C(=O)O)N(CC1(O)OCC(O)C(O)C1O)N=O` (configuration not stated) was -11.1% (inactive).

The nature of another assay: NCI Yeast Anticancer Drug Screen. Data for the mlh1 rad18 strain (AID 175). Particulars: S. cerevisiae mlh1 rad18 strain growth inhibition; at 50.0 µM; stronger effect = higher value. In outline: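 A repair-deficient yeast strain is exposed to test compound, and growth is scored relative to vehicle-treated controls.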
Consider `COc1cc(C(=O)C/C(CCC(=O)Nc2ccccc2[N+](=O)[O-])=N\NC(=O)CC#N)ccc1O`, for which the growth inhibition was -31.4% (inactive).
Still for that read-out and setting: under `CN=C(C#N)c1ccccc1` stands -15.8% (inactive); under `CC(=O)NC(Cc1cccc2ccccc12)C(=O)O` (configuration not stated), -6.45% (inactive); under `C=CCc1cccc(CC=C)c1OCCN(CC)CC`, 16.8% (inactive).
Take `CC1NC(C)SC(C)S1` (configuration not stated): the growth inhibition was 36.8% (inactive).
Still for that read-out and setting: under `O=C(O)c1cccnc1Cl` stands -4.45% (inactive).
The same measure, in the same setting: under `O=C(c1ccccc1)N1C(=S)N=C(Nc2ccccc2)C1=Nc1ccccc1` stands -35.9% (inactive); under `CCCn1c(C)nc2cc(C(F)(F)F)cc(N)c21`, 5.5% (inactive).
`NC1(C(=O)O)CCCc2ccccc21` (configuration not stated): the growth inhibition is 8.95% (inactive).
For the molecule `O=C1OC(=O)C2C3C=CC(CC3)C12` (configuration not stated), the growth inhibition was -0.1% (inactive).
Regarding `COc1cc(/C=C2\C=Cc3ccccc32)ccc1N(C)C`, the growth inhibition was -15.5% (inactive).
For `CN1C(=O)C(=O)OC1=C(c1ccccc1)c1ccccc1`, the growth inhibition was -18.2% (inactive).
On to `CCCCNc1ccc(Cl)cc1`, for which the growth inhibition is -15.6% (inactive).
On the same count and under the same terms, the value for `CCCCc1c2cnccc2c(CCCC)c2c1[nH]c1ccccc12` was 88.2% (active).
Still for that read-out and setting: the value for `CCCCCCCCCCC(=O)OCC` was -32.8% (inactive); that for `CCOC(=O)CN` was 14.1% (inactive); that for `COc1ccc(C2(C=O)NC(=O)NC2=O)cc1` (configuration not stated) was 9% (inactive).
Still for that read-out and setting: the value for `CC1=NN(C(=O)c2ccc(Cl)cc2)C(=O)/C1=C/c1ccccc1O` was -18.8% (inactive).
Consider `NC(=O)C1=CNCCC1`, for which the growth inhibition was 14.7% (inactive).
Consider `O=C(O)C(Br)C(Br)C(=O)Nc1cccc2ccccc12` (configuration not stated), for which the growth inhibition is 98.8% (active).
Same read-out and setting: the value for `CCOc1nc2c(c(=O)n(C)c(=O)n2C)n1C` was 20.9% (inactive).
The same measure, in the same setting: the value for `COc1ccc(-c2nc(-c3cc4c(ccc5ccccc54)oc3=O)cs2)cc1` was -41.5% (inactive).
The same measure, in the same setting: under `COc1cccc(C2c3cc4c(cc3OC(Nc3ccccc3)C2C)OCO4)c1OC` (configuration not stated) stands -21.4% (inactive).
Regarding `CC1CCC(C)C(O)C1` (configuration not stated), the growth inhibition was 3.25% (inactive).
Same read-out and setting: under `CC1(c2ccc[n+](Cc3ccccc3)c2)OCCO1` stands -27.1% (inactive); under `COc1cccc(/C=C2/Sc3sc(C(C)=O)c(C)[n+]3C2=O)c1O`, -9.6% (inactive).
On to `CN1CCCC(C(=O)O)(c2ccccc2)CC1` (configuration not stated), for which the growth inhibition was -24.1% (inactive).
Still for that read-out and setting: the value for `C1CCC(C2CCCC[N-]2)[N-]C1.C1CCC(C2CCCC[N-]2)[N-]C1.[Cl][Ru][Cl]` (configuration not stated) was 18.9% (inactive); that for `CN(C)C1=c2c(=O)n(C)c(=O)n(C)c2=NC2C=CC=CN12` (configuration not stated) was 22.6% (inactive).
Same read-out and setting: the value for `CCOC(=O)C(NC(=O)/C=C\C(=O)O)C(C)C` (configuration not stated) was 35.2% (inactive); that for `O=C(Nc1ccc(S(=O)(=O)NC2CCCCC2)cc1)OC(c1ccccc1)c1ccccc1` was 1.45% (inactive); that for `COc1ccc2c(c1OC)C(=O)OC2(O)C1=NCCc2cc3c(cc21)OCO3` (configuration not stated) was 13.2% (inactive).
Still for that read-out and setting: the value for `C[N+]([O-])(Cc1ccccc1)c1ccccc1` (configuration not stated) was 1.75% (inactive).
On to `CCOc1ccc(N=Cc2cc(Br)ccc2O)cc1`, for which the growth inhibition is -13.4% (inactive).
`NCCC1([N+](=O)[O-])CCNCC1`: the growth inhibition was 14.6% (inactive).
The same measure, in the same setting: the value for `COc1ccc(/C=N\S(=O)(=O)c2ccc(OC)cc2)cc1` was 0.5% (inactive); that for `OC1CCSc2ccccc21` (configuration not stated) was 23.2% (inactive); that for `Cc1ccc(Cl)cc1NC(=O)Nc1ccc(Cl)c(Cl)c1` was -4.75% (inactive).
Same read-out and setting: under `CC(O)C(=O)NN` (configuration not stated) stands 9.4% (inactive).
Same read-out and setting: the value for `CC(C)C(C(=O)O)N(CC1(O)OCC(O)C(O)C1O)N=O` (configuration not stated) was -12.9% (inactive).
